Measured values published in PubChem BioAssay (NCI).
Compounds without any hit were thinned out: in the full panel of roughly 83,000, 20% have a hit.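 The test compound was applied at a single concentration to cells in 96-well plates for 48 hours, and percent growth was recorded.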 A number with no mark means an inactive call. Active and inactive are the calls of the source. Rule for the calls: active = growth percent below 10; inactive = the rest.

Assays:
Test in all cases: NCI-60 one-dose screen, 48 h (100 = growth as untreated, 0 = no growth, -100 = all killed)
Conditions in all cases: 10 µM
[1] = system: HCT-15 colon
[2] = system: HT29 colon
[3] = system: SNB-75 CNS
[4] = system: SNB-19 CNS
[5] = system: PC-3 prostate
[6] = system: SK-MEL-5 melanoma
[7] = system: LOX IMVI melanoma
[8] = system: SK-MEL-28 melanoma
[9] = system: SK-MEL-2 melanoma
[10] = system: EKVX NSCLC
[11] = system: SN12C renal
[12] = system: UO-31 renal
[13] = system: TK-10 renal
[14] = system: ACHN renal
[15] = system: CAKI-1 renal
[16] = system: A498 renal
[17] = system: CCRF-CEM leukemia
[18] = system: MOLT-4 leukemia
[19] = system: U251 CNS
[20] = system: UACC-62 melanoma

Structure (SMILES) | growth [1] | growth [2] | growth [3] [%] | growth [4] | growth [5] | growth [6] | growth [7] | growth [8] | growth [9] | growth [10] | growth [11] | growth [12] | growth [13] | growth [14] | growth [15] | growth [16] | growth [17] | growth [18] | growth [19] | growth [20]
COc1cc(/C=C2\CCCC3=C2N=C2SC(C)=CN2C3c2cc(OC)c(OC)c(OC)c2)cc(OC)c1OC (stereo not given) | -65.4% (active) | -49.1% (active) | 59.4 | 52.7% | 44.5% | -71.6% (active) | -70.4% (active) | -51.6% (active) | -19.6% (active) | 19.6% | -23.6% (active) | -37.2% (active) | 2.25% (active) | -78.6% (active) | 11.1% | -30.9% (active) | 1.41% (active) | 1.02% (active) | – | –
CC(=O)Nc1cc2c(cc1Cl)Cc1cc(Cl)ccc1-2 | 85.9% | 99.4% | 64.1 | – | 86.1% | 86.6% | 89.7% | 104% | 103% | 12% | – | 65.4% | 86.4% | 88.2% | – | – | – | 103% | 89.1% | –
c1ccc(CCCCc2ccc3ccccc3n2)cc1 | 90.1% | – | 93.6 | 105% | 77.1% | 109% | 96.1% | 104% | 94.3% | 98.1% | 105% | 91.4% | 90.2% | 103% | – | 94.5% | 99.8% | 97.3% | 90.6% | 102%
C/C=C/C1=CN2C(=O)c3cc(OC4OC(C)C(NC)C(C)(O)C4O)c(C)c(O)c3N=C[C@@H]2C1 (stereo not given in full) | 4.24% (active) | 5.18% (active) | – | 9.3% (active) | 3.42% (active) | -62.2% (active) | -21.4% (active) | -37.2% (active) | 17.9% | – | 1.37% (active) | -44.5% (active) | 16.2% | 3.15% (active) | 9.27% (active) | -83.1% (active) | 1.22% (active) | 2.33% (active) | 5.6% (active) | -90.8% (active)
COc1ccc(C(=O)N/N=C/c2cc(C(F)(F)F)ccc2Cl)cc1 | 73.2% | – | 101 | 91.9% | 90.9% | 85.5% | 92.4% | 96.5% | 104% | 75.7% | 93.6% | 88.9% | 107% | 108% | 89.2% | 67% | 103% | 92.5% | 109% | 76.9%
CC[N+](CC)=c1ccc2nc3c(cc(NCc4ccccc4)c4ccccc43)oc-2c1 | -45.8% (active) | -62.9% (active) | – | -79.7% (active) | -19% (active) | -97.4% (active) | -64.2% (active) | – | -80.1% (active) | -96.7% (active) | -85.9% (active) | – | -10.6% (active) | – | -70.8% (active) | 44.8% | 19% | 2.86% (active) | -95% (active) | -73% (active)
CC1(C)N=C(N)N=C(N)N1c1cccc(C#N)c1 | 33% | – | 77.4 | 66.8% | 43.1% | 52.4% | 21% | 95% | 79.1% | 67% | 94.3% | 77.9% | 62.4% | 37.1% | 95.2% | 69.8% | 35.7% | 31.2% | 28.5% | 54.1%
Cc1c(O)c(=O)ccn1C1CCC(CC2CCC(n3ccc(=O)c(O)c3C)CC2)CC1 (stereo not given) | 18.9% | – | 21.1 | 30.2% | 41.7% | 29.2% | 25% | 49.4% | 66.8% | 10.2% | 41.5% | 38.6% | 50.1% | 35.7% | 25.2% | 50.9% | – | 25.7% | 30.2% | 14.6%
CSc1ccc(-c2cc(-c3ccc(NC(=O)CCCN4CCCC4)cc3)nc(-c3ccc(NC(=O)CCCN4CCCC4)cc3)c2)cc1 | 88.6% | 21.9% | 45.2 | 49.2% | 40.8% | 91.8% | – | 94.7% | – | – | 77.8% | 84.9% | 73.8% | 86.1% | 83.6% | 74.2% | – | 4.93% (active) | – | 93.4%
O=C1/C=C/[C@@H](O)[C@@H]2C[C@@H](O)C[C@H]2/C=C/CCC[C@@H](C(F)(F)F)O1 | 100% | 39.9% | 60.7 | 97.1% | 92.9% | 60.5% | 71.3% | 61.8% | 86.3% | 90.4% | 90.3% | 47.6% | 73.7% | 98.3% | 98.4% | 84.8% | 92.2% | 84.7% | – | –
CC(C)[N+]1(C)C2CC[C@@H]1CC(OC(=O)C(CO)c1ccccc1)C2 (stereo not given in full) | 107% | 106% | – | – | 92.4% | 95.6% | 94.5% | 122% | – | 105% | 103% | 90.7% | 107% | 105% | – | 92.4% | 92.3% | 121% | – | 108%
CC(C)(C)OC(=O)N1CCc2c(sc3ncnc(N/N=C/c4cccc(Br)c4)c23)C1 | 18.8% | – | 67.6 | 64.7% | 44.4% | 44.1% | 33.1% | 75.2% | 76.1% | 26.3% | 50.9% | 21% | 56.3% | 33.9% | 31.4% | 72.7% | – | 18% | 51% | 43%
COc1ccc(-c2nc(-c3nc4ccc(C)cc4[nH]3)cc3c2[nH]c2ccccc23)cc1 | 29.7% | 30% | – | 84.1% | 43.8% | 35.6% | 25.8% | 71.7% | 9.81% (active) | – | 28.5% | – | 45% | 26.8% | 44.4% | 68% | 29.4% | 21.9% | 34.8% | 21%
Cc1cc(O)ccc1C1=NN(c2ccc(S(C)(=O)=O)cc2)C(=O)CC1 | 44.9% | 38.9% | 75.2 | 78.2% | 77.9% | 68.3% | 67.5% | 81.2% | 68.7% | 72.2% | 90.3% | 48.8% | – | 79.7% | – | – | 69.7% | 52.7% | – | –
Cc1ccc2nc(Cl)c(-c3nc4ccccc4o3)cc2c1 | 79.4% | – | 90.2 | 93.2% | 79.8% | 88.7% | 82.8% | 104% | 94.2% | 88.1% | 104% | 62.9% | 115% | 76% | 105% | 75.6% | 98.1% | 81.4% | 102% | 94.9%
C[C@]12CC[C@@H]3c4ccc(OS(=O)(=O)O)cc4CC[C@H]3[C@@H]1CC[C@@H]2NS(=O)(=O)c1ccc(-c2ccccc2)cc1 | 52.6% | 50% | 75.6 | 89.6% | 41% | 67.4% | – | 95.8% | – | – | 68.7% | 40.8% | 93.3% | 47.7% | 66.2% | 85.1% | – | 31.4% | – | 79.1%
N#CC1=CC2CN(Cc3ccccc3)C1C1C(=O)N(c3ccccc3)C(=O)C21 (stereo not given) | 96.5% | 103% | 91.1 | 101% | 101% | 93.3% | 89.2% | 102% | 105% | 94.7% | 100% | 74.7% | 96.2% | 103% | 101% | – | 97.2% | 89.5% | – | –
Cc1c(C(N)=O)sc2c1c(=O)n(Cc1ccccc1)c1nnc(-c3ccc(Br)cc3)n21 | 25.3% | 28.6% | – | 51.8% | 37.2% | -38.2% (active) | 5.15% (active) | 46.2% | 42.5% | 36.7% | 32.8% | – | 47.4% | 10.1% | 1.27% (active) | 56% | – | – | 11.5% | 6.17% (active)
